Here are results for 80 molecules from PubChem BioAssay AID677 (Vanderbilt High Throughput Screening Facility, 2007).

About 720 (42%) of roughly 1,700 compounds were called active.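 Rule for the calls: active = calcium response below the same-plate mean of wells given acetylcholine alone at its 80%-effect dose, minus 3 SD; inactive = the rest.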 The set was probably picked from earlier hits. Not all results are given here.

In this assay the target is Muscarinic acetylcholine receptor M1 (Rattus norvegicus) (UniProt P08482). The assay is described as follows: blockers of ACh-evoked M1 calcium signal – CHO cells, Fluo-4 calcium, duplicate, confirmation (AID 677).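 Note: raw fluorescence intensity difference in arbitrary instrument units and not normalized.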 Particulars: ACh EC80 antagonism, at 10 µM, hits give low values.
Chain of Muscarinic acetylcholine receptor M1 (Rattus norvegicus) (P08482 whole entry, looked up): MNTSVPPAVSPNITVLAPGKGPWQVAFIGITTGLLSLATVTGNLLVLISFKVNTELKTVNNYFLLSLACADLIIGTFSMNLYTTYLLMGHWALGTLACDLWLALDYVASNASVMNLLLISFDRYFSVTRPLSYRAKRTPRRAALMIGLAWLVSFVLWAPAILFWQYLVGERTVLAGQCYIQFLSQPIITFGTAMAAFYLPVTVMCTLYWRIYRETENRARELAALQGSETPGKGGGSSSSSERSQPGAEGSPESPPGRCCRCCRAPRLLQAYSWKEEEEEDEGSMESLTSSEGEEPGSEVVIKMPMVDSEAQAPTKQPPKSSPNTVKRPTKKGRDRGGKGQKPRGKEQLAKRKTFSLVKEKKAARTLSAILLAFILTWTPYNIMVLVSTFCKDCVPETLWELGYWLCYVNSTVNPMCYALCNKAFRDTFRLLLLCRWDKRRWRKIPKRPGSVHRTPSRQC
As for `O=C(Cc1cccs1)N1CCCC(c2nc(-c3ccc(S(=O)(=O)N4CCCC4)cc3)no2)C1` (stereo not given), the calcium response (max-min fluorescence) is 457 (active). Turning to `Cc1c(C)c2cc3c4c(oc3c(C)c2oc1=O)CCCC4`, the calcium response (max-min fluorescence) was 548 (inactive).

For the molecule `O=C(NCCCN1CCCCCC1)C1CC(=O)N(C2CCCC2)C1` (stereo not given), the calcium response (max-min fluorescence) was 430 (active). As for `CCn1c(=N)n(CC(=O)c2cccc(OC)c2)c2ccccc21`, the calcium response (max-min fluorescence) was 447 (active). With `CCn1c(=O)cc(OCC(=O)NCCCN2CCN(c3cccc(Cl)c3)CC2)c2ccccc21`, the calcium response (max-min fluorescence) was 499 (active). Then `Cc1ccc(-c2noc(CCC(=O)Nc3ccccc3N3CCN(C)CC3)n2)cc1`, with 535 (active); and `COc1ccc(-c2noc(CN(C)S(=O)(=O)c3ccc(C)cc3)n2)cc1`, with 520 (inactive); and `Cc1cccc(N2CCN(Cc3c(C)n(C)n(-c4ccccc4)c3=O)CC2)c1C`, with 413 (active).

As to `O=C(CCN1C(=O)COc2ccccc21)NCCCN1CCN(c2ccc(F)cc2)CC1`, the calcium response (max-min fluorescence) was 484 (inactive).

Regarding `Cc1ccsc1-c1nc(CSCC(=O)NCCN2CCCC2)c(C)o1`, the calcium response (max-min fluorescence) was 379 (active).

Regarding `C=CCSc1nc2ccccc2[nH]1`, the calcium response (max-min fluorescence) was 649 (inactive).

On to `Cc1nc2c(-c3ccc(F)cc3)c(C)nn2c(C)c1CCC(=O)N1CCN(c2ccccn2)CC1`, for which the calcium response (max-min fluorescence) was 512 (active). In the case of `CCOC(=O)c1c(NC(=O)CSc2nnc(CN3CCOCC3)n2C)sc2c1CCCC2` it was 535 (inactive); in that of `O=S(=O)(CCc1nc2ccccc2o1)c1ccc(Cl)cc1`, 608 (inactive); in that of `CN1CCN(CC(=O)Nc2sc3c(c2C#N)CCC(C(C)(C)C)C3)CC1` (stereo not given), 551 (inactive). Then `CN1CCN(c2ccc(NC(=O)COc3ccc(Cl)cc3Cl)cc2)CC1`, with 339 (active); and `O=C(c1ccco1)N1CCN=C1SCc1cccc(Cl)c1`, with 602 (inactive). In the case of `O=C(C(NS(=O)(=O)c1cccc2nsnc12)c1ccccc1)N1CCN(c2ccccn2)CC1` (stereo not given) it was 430 (active); in that of `C=CCn1c(=S)[nH]c2nc3c(cc2c1=O)COC(C)(C)C3`, 521 (inactive); in that of `CCCCN(C)C(=O)c1ccc2c(c1)N(CC)C(=O)c1ccccc1S2(=O)=O`, 320 (active). Consider `COCCn1c(SCC(=O)Nc2cc(Cl)ccc2OC)nc2c(c1=O)SC(C)C2` (stereo not given), for which the calcium response (max-min fluorescence) was 596 (inactive). In the case of `Cc1ccccc1C(OCC(O)CN1CCCCC1CCO)c1ccccc1` (stereo not given) it was 337 (active); in that of `COc1cccc2sc(Nc3nc(C)c(C(C)=O)s3)nc12`, 507 (inactive); in that of `CCN1CCN(c2c(Cl)cccc2NC(=O)c2ccc(Br)o2)CC1`, 179 (active). Take `COc1ccc(CCn2c(=N)c(C(=O)NCc3ccco3)cc3c(=O)n4cccc(C)c4nc32)cc1`: the calcium response (max-min fluorescence) is 489 (inactive).

On to `CCOC(=O)Nc1ccc2c(c1)N(C(=O)CN1CCN3CCCC3C1)c1ccccc1CC2` (stereo not given), for which the calcium response (max-min fluorescence) was 476 (active).

Consider `Cn1c(CCN2CCCCCC2)nc2cc(NC(=O)Nc3ccccc3)ccc21`, for which the calcium response (max-min fluorescence) is 252 (active). On to `CCOC(=O)c1c(-c2ccc(C)cc2C)csc1NC(=O)CSc1nnnn1C`, for which the calcium response (max-min fluorescence) was 519 (inactive). In the case of `CCOc1ccccc1C(=O)NCCCn1ccnc1`, the calcium response (max-min fluorescence) was 665 (inactive).

Regarding `CC12CN(Cc3ccccc3)CC(C)(CN(Cc3ccccc3)C1)C2=NO`, the calcium response (max-min fluorescence) is 113 (active).

Take `O=C(c1ccc(S(=O)(=O)N2CCOCC2)cc1)N1CCN(c2ccccc2)CC1`: the calcium response (max-min fluorescence) was 556 (inactive). In the case of `CCOC(=O)C1CCN(Cc2coc3ccc(Cl)cc3c2=O)CC1` it was 351 (active); in that of `CN(C)CCOC(=O)C(c1ccccc1)C1(O)CCCC1` (stereo not given), 17.7 (active); in that of `c1ccc(-c2cc(-c3nnc4sc(-c5ccccn5)nn34)[nH]n2)cc1`, 437 (active). In the case of `COc1ccc(S(=O)(=O)Nc2ccc3c(c2)OCO3)cc1Cl` it was 516 (inactive); in that of `COc1cc(OC)c(C(=O)NC2CC(C)(C)NC(C)(C)C2)cc1OC`, 510 (inactive). As to `Cc1ccc(-c2csc3nnc(SCC(=O)NCc4ccco4)n23)cc1`, the calcium response (max-min fluorescence) was 620 (inactive). In the case of `CC1(C)CN=C(N2CCN(c3ncnc4sc5c(c34)CCCC5)CC2)S1` it was 344 (active); in that of `COC(=O)c1ccc(NC(=O)CN(c2ccc(C)cc2)S(=O)(=O)c2c(C)n[nH]c2C)cc1`, 538 (inactive).

On to `COc1cccc(OCCOc2cccc(/C=N/n3cnnc3)c2)c1`, for which the calcium response (max-min fluorescence) is 588 (inactive). Turning to `O=C(NCC(F)(F)F)Nc1nnc(C(F)(F)F)s1`, the calcium response (max-min fluorescence) is 552 (inactive). In the case of `CCOC(=O)C1=C(CC)Nc2ccccc2N=C1NC(=O)c1cccc(S(=O)(=O)N2CCCC2)c1` it was 466 (active). In the case of `CCOC(=O)N1CCN(C(=O)C2CCCN(c3ncnc4c3sc3cccc(F)c34)C2)CC1` (stereo not given) it was 126 (active); in that of `CCCCCOC(=O)NCCOC(=O)Nc1ccc(C(=O)OCC)cc1`, 655 (inactive); in that of `C=C(C)Cn1c(N2CCCC2)nc2c1c(=O)[nH]c(=O)n2C`, 505 (inactive).

With `O=C1NC(Nc2nc3ccccc3s2)(C(F)(F)F)C(=O)N1C1CCCCC1` (stereo not given), the calcium response (max-min fluorescence) is 339 (active). On to `CCCCOc1ccc(C(C)(O)CCN2CCOCC2)cc1` (stereo not given), for which the calcium response (max-min fluorescence) is 448 (active).

Consider `CCC/C(O)=C1\C(=O)CC(C)(C)CC1=Nc1ccccc1OC`, for which the calcium response (max-min fluorescence) is 647 (inactive). Then `CCC(C(=O)OCCN(CC)CC)c1ccccc1` (stereo not given), with 24 (active). In the case of `COc1ccccc1OCCOc1ccc(/C=N/n2cnnc2)cc1`, the calcium response (max-min fluorescence) is 587 (inactive).

In the case of `N#CC(C(=O)c1ccc(S(=O)(=O)N2CCCCCC2)cc1)c1nc2ccccc2[nH]1` (stereo not given), the calcium response (max-min fluorescence) was 689 (inactive).

For the molecule `CCOC(=O)N1CCN(S(=O)(=O)c2cc(Br)cc3c2N(C(=O)C2CC2)CC3)CC1`, the calcium response (max-min fluorescence) is 646 (inactive). Turning to `CC1=Nn2c(nnc2-c2ccccc2)SC1`, the calcium response (max-min fluorescence) is 675 (inactive). Then `Cc1nc2ccccc2c2oc(C(=O)NCCCN3CCC(C)CC3)cc12`, with 498 (active); and `CCOC(=O)N1CCN(CC(=O)Nc2cc(C)nn2-c2nc3ccccc3s2)CC1`, with 645 (inactive); and `CSc1nnc2c(n1)OC(c1ccsc1)N(C(C)=O)c1ccccc1-2` (stereo not given), with 250 (active). As to `O=S(=O)(c1ccc(OCC(O)CN2CCN(c3ccccc3Cl)CC2)cc1)N1CCOCC1` (stereo not given), the calcium response (max-min fluorescence) was 515 (active). Turning to `CCC(=O)c1ccc(OCC(O)CN2CCN(c3cccc(C(F)(F)F)c3)CC2)cc1` (stereo not given), the calcium response (max-min fluorescence) is 531 (inactive). As for `COc1cc(Cl)c(C)cc1NC(=O)CSc1nnc(-c2ccco2)n1CC(C)C`, the calcium response (max-min fluorescence) was 533 (inactive). On to `CC1CCCC(C)N1CCCNC(=O)c1cc2c(=O)n(C)c3ccccc3c2n1C` (stereo not given), for which the calcium response (max-min fluorescence) is 487 (inactive). As to `O=C(C(c1ccccc1)c1ccccc1)N1CCN(CC(O)COc2ccccc2)CC1` (stereo not given), the calcium response (max-min fluorescence) was 490 (active). Consider `CCC(C)(NC(=O)c1ccccn1)C(=O)NC1CCCCC1` (stereo not given), for which the calcium response (max-min fluorescence) is 623 (inactive).

On to `Cc1cc(C)n(-c2nc(SCC(=O)N3CCCC3)c3c4c(sc3n2)CCCC4)n1`, for which the calcium response (max-min fluorescence) was 466 (inactive).

Turning to `CC1(C)Cc2c(sc3nc4n(c(=N)c23)CCCCC4)CO1`, the calcium response (max-min fluorescence) is 398 (inactive). As for `O=C(CCCN1C(=O)CSc2ncccc21)N1CCN(c2cccc(C(F)(F)F)c2)CC1`, the calcium response (max-min fluorescence) is 462 (active).

Take `O=C(c1ccc(-n2cnnn2)cc1)N1CCN(C(c2ccccc2)c2ccccc2)CC1`: the calcium response (max-min fluorescence) was 100 (active). In the case of `CN(C)[C@@H]1C(=O)C(C(N)=O)=C(O)[C@@]2(O)C(=O)C3=C(O)c4c(O)ccc(Cl)c4[C@@H](O)[C@H]3C[C@@H]12` it was 610 (inactive). In the case of `COc1ccc(-c2nnn(Cc3nc(N)nc(N4CCCCC4)n3)n2)cc1` it was 539 (inactive); in that of `CCN(CCCCOC(=O)c1ccc(OC)c(OC)c1)C(C)Cc1ccc(OC)cc1` (stereo not given), 18.8 (active). As to `CCOC(=O)N1CCN(C(=O)C2CCN(c3ncnc4c3sc3cccc(F)c34)CC2)CC1`, the calcium response (max-min fluorescence) was 468 (active). In the case of `O=C(Nc1ccncc1)c1c(F)cccc1F` it was 653 (inactive).

For `CCOC(=O)c1[nH]c2ccc(OC)cc2c1NC(=O)CCN1CCN(Cc2ccccc2)CC1`, the calcium response (max-min fluorescence) was 218 (active). As for `CCC1(C)Cc2c(sc3nc4n(c(=O)c23)CCCS4)CO1` (stereo not given), the calcium response (max-min fluorescence) was 471 (inactive). Then `COC(=O)c1ccc(C2C3=C(Nc4nnnn42)c2ccccc2OC3)cc1` (stereo not given), with 596 (inactive). For the molecule `CC(C)(C)n1nnnc1C(c1cccs1)N(Cc1cccnc1)CC1CCCO1` (stereo not given), the calcium response (max-min fluorescence) was 380 (active). As to `COCCN(C(=O)CCC(=O)Nc1ccccn1)C(C(=O)NCCC(C)C)c1ccc(OC)cc1` (stereo not given), the calcium response (max-min fluorescence) was 575 (inactive). Then `CCCCN(CCCC)C(=O)CCS(=O)(=O)c1ccc2c(c1)n(C)c(=O)c(=O)n2C`, with 581 (inactive); and `COC(CCN(C)C)(c1ccccc1)c1ccccc1`, with 226 (active). Then `O=C(NC1=NCCS1)c1ccc(Cl)s1`, with 680 (inactive). Turning to `CCN1C(=O)/C(=C2\SC(N3CCCCC3)=NC2=O)c2ccccc21`, the calcium response (max-min fluorescence) was 460 (inactive).
